# Out of some 52,000 compounds screened, about 4,300 (8.3%) were called active. Only a selection was taken, and actives are over-represented in it overall. Values without a mark were called inactive. No stated cut-off is given here; in the data, active means survival mostly below about 52% (no sharp cut-off); inactive means mostly above about 56%.
# Tested on: DeltatarO mutant
# Assay: growth inhibition of S. aureus wild type versus tarO mutant, primary screen, teichoic acid synthesis inhibitors, RN4220, OD600 (AID 463173)
# Conditions: OD600, 18 h, stronger effect = lower value, screened at 18.75 µg/mL (by protocol)
row,SMILES,survival
1,Cc1ccc(C(C(=O)NC2CCCCC2)N(C(=O)Cc2c[nH]c3ccccc23)C2CC2)o1 (stereo not drawn),94%
2,Cc1cccc(N2CCN(C(=O)c3cccc(-n4c(C)nc5cccnc54)c3)CC2)c1C,104%
3,COC(=O)c1c(NC(=O)COc2ccc(Cl)cc2)sc(C)c1C,67%
4,COc1cc2ccccc2cc1C(=O)Nc1ccc2oc(-c3cc(Br)ccc3Cl)nc2c1,75%
5,CC(=O)c1cccc(NC(=O)c2cc3nc(-c4ccc(Br)cc4)cc(C(F)(F)F)n3n2)c1,49%
6,Cc1cc(C)c(Cn2c(=O)n(CCC(=O)NCc3ccc4c(c3)OCO4)c(=O)c3ccccc32)c(C)c1,108%
7,CC1CCN(S(=O)(=O)c2nnc(NC(=O)c3ccc(C(C)C)cc3)s2)CC1,62%
8,Cc1ccc(CNC(=O)c2cc(S(=O)(=O)N3CCCCCC3)cn2C)cc1,74%
9,CCOc1ccc(CCNC(=O)c2ccc(-n3c(C)cc4c3CCC(C)C4)cc2)cc1OCC (stereo not drawn),82%
10,COc1ccc(Cl)cc1NC(=O)Cn1c(=O)n(Cc2nc(C)no2)c(=O)c2ccccc21,83%
11,CCOc1ccc(Cn2nnc3c(=O)[nH]c(C4CCN(C(=O)c5ccccc5)CC4)nc32)cc1,4% (active)
12,CCCn1c(=O)c2sccc2n2c(CCCC(=O)NCc3ccccc3)nnc12,83%
13,COc1ccc(S(=O)(=O)N2CCC(Oc3ccc(-n4cnnn4)cc3)CC2)cc1,90%
14,CCC(C(=O)Nc1ccccc1OC)n1c(C(=O)OC)cc2sc(Cl)cc21 (stereo not drawn),-6% (active)
15,O=S1(=O)c2ccccc2N(Cc2cccc(Cl)c2)c2ccccc21,0% (active)
16,O=C(COc1ccccc1Cl)Nc1nc(-c2ccc(F)cc2)ns1,55%
17,COc1ccc(N2C(=O)C(CC(=O)Nc3ccccc3)N(CCC3=CCCCC3)C2=O)cc1 (stereo not drawn),72%
18,O=C(NCc1ccccc1)c1ccccc1C(=O)c1ncc[nH]1,91%
19,Cc1ccc(C2=NC(c3ccc(F)cc3)=Nc3ccc(C)cc3N2)cc1,72%
20,COc1ccc(CNC(=O)CN2C(=O)CSc3ccc(S(=O)(=O)N4CCOCC4)cc32)c(OC)c1,91%

row,SMILES,survival
1,Cc1ccc(Cl)cc1NC(=O)NCc1cccn1Cc1ccc(F)cc1,104%
2,CCOC(=O)c1ccccc1NC(=O)COc1ccccc1-c1nnc(-c2ccccc2)o1,49%
3,CC(=O)Nc1ccc(NC(=O)CCc2c(C)nc3c(c(C)nn3-c3ccccc3)c2C)cc1,107%
4,Cc1ccc(-c2n[nH]c3c2C(c2ccc(C(C)(C)C)cc2)NC3=O)cc1 (stereo not drawn),109%
5,Cc1nn(-c2ccccc2)c2c1N(CCCC(=O)NCc1ccc(Cl)cc1)C(=O)CS2,94%
6,COc1ccc(NC(=O)Cn2c(=O)oc3cc(Cl)ccc32)c(OC)c1,91%
7,Cc1ccc(-c2noc(-c3ccccc3NC(=O)c3ccccc3)n2)cc1,69%
8,CCOc1ccc(-c2cn3c(n2)sc2cc(C(=O)NCCCN(CC)CC)ccc23)cc1,15% (active)
9,Cc1ccc(Cl)cc1N1CCN(CCCNC(=O)c2nnc(Cc3cccc(Cl)c3)o2)CC1,25% (active)
10,CCCNC(=O)c1cc(-c2ccccc2)on1,95%
11,COc1ccc(Cl)cc1C(=O)Nc1ccc2oc(-c3ccc(C(C)(C)C)cc3)nc2c1,82%
12,CCOC(=O)c1cc(S(=O)(=O)Nc2cc(C)c(Cl)cc2OC)[nH]n1,77%
13,Cc1ccc(S(=O)(=O)Nc2cc3c(C(=O)OCc4ccccc4)c(C)oc3c3ccccc23)c(C)c1,56%
14,COc1cc(OC)c(NS(=O)(=O)c2c(C(=O)N3CCCCCC3)c(C)n(C)c2C)cc1Cl,68%
15,Cc1ccccc1C(=O)n1nc(-c2cccnc2)nc1NCc1ccc(F)cc1,48%
16,O=C(CSc1cn(CCNC(=O)c2cccc(C(F)(F)F)c2)c2ccccc12)Nc1ccc2c(c1)OCCO2,87%
17,Cc1cccc(-c2nc3c(cnn3-c3ccccc3)c(=O)n2-c2cccc(Cl)c2)c1,44% (active)
18,COc1cc(C2CC(=O)Nc3ccc4ccccc4c32)ccc1OC(=O)C(C)C (stereo not drawn),67%
19,CCOC(=O)CSc1nc2sc3c(c2c(=O)n1CC)CCCC3,58%
20,CCOC(=O)c1c(NC(=O)/C=C/c2ccccc2)sc2c1CCCC2,75%

row,SMILES,survival
1,Cc1c(Cl)ccc2sc(NC(=O)c3ccc(S(=O)(=O)N4CCCc5ccccc54)cc3)nc12,55%
2,O=C(c1ccc2c(c1)N(Cc1ccc(Cl)cc1)C(=O)c1ccccc1S2(=O)=O)N1CCOCC1,96%
3,Cc1cccc(OC(C)C(=O)Nc2nonc2-c2ccc(Br)cc2)c1C (stereo not drawn),70%
4,Cc1sc2nc(CN3CCN(C(=O)c4ccco4)CC3)n(C(=O)c3ccco3)c(=O)c2c1C,86%
5,CCOC(=O)c1cc(-c2ccc(OC)cc2)n(CCC(=O)Nc2cccc(C(C)=O)c2)c1C,64%
6,CCc1ccccc1-n1nnc(-c2nc(-c3ccccc3F)no2)c1C,102%
7,CCCOC(=O)c1c(NC(=O)C(C)Sc2nc(-c3ccccc3)cc(C(F)(F)F)n2)sc(C(=O)N(C)C)c1C (stereo not drawn),132%
8,CNC(=O)C1c2ccccc2Oc2ccccc21,91%
9,CCOC(=O)c1cccc(NC(=O)Cc2ccc(NC(=O)N3CCCCc4ccccc43)cc2)c1,76%
10,COc1ccc(C(=O)NCC(c2ccco2)S(=O)(=O)c2ccccc2)cc1 (stereo not drawn),-4% (active)
11,N#Cc1ccc(-c2cccs2)nc1SCC(=O)Nc1cccc(C(F)(F)F)c1,48%
12,Cc1cc2nc(N(Cc3cccnc3)C(=O)c3ccc(Cl)s3)sc2cc1C,32% (active)
13,COc1cc2c(cc1NC(=O)COc1ccc(Br)c(C)c1)oc1ccccc12,49%
14,Clc1ccc(C(c2ccccc2)c2c[nH]c3ccccc23)s1 (stereo not drawn),-3% (active)
15,Cc1ccc(Cl)cc1N1CCN(C(=O)c2c(C)oc3ncnc(N4CCOCC4)c23)CC1,89%
16,COC(=O)c1c(NC(=O)CCCOc2cccc(C)c2)sc2c1CCC2,15% (active)
17,O=C(O)CSc1nc2ccccc2nc1N1CCCCC1,56%
18,Cc1cccc(N(C)S(=O)(=O)c2nnc(NC(=O)C(C)Oc3ccccc3)s2)c1 (stereo not drawn),54%

# — PubChem BioAssay AID463173 (ICCB-Longwood Screening Facility, Harvard Medical School, 2010)
